Measured values from PubChem BioAssay AID1220 (Sanford-Burnham Center for Chemical Genomics, 2008).
The whole screen tested about 190,000 compounds, of which about 1,300 (0.68%) were called active. For the sample, actives were picked, then their nearest neighbours and some compounds at random. Values without a mark were called inactive. No stated cut-off is given here; in the data, active means inhibition above about 50%; inactive means the rest.

target: Mannose-6-phosphate isomerase (Homo sapiens) (UniProt P34949); test: MPI inhibition at elevated mannose 6-phosphate – biochemical, fluorescence intensity, high mannose 6-phosphate, primary screen (AID 1220); settings: recombinant PMI enzyme, coupled fluorescence intensity; at 20 µM; stronger effect = higher value
Sequence (P34949 whole entry, looked up): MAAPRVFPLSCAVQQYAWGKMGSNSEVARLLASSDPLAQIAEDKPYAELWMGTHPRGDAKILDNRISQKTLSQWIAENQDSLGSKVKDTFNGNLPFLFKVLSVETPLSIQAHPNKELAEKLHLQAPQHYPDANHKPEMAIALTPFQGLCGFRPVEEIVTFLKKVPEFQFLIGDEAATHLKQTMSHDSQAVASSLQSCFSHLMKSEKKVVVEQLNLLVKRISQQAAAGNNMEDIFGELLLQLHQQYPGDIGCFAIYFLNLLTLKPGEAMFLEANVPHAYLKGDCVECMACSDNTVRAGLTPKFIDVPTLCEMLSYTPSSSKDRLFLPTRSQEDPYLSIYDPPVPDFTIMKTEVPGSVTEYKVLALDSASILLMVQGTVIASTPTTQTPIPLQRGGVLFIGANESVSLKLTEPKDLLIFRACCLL

Structure (SMILES) | inhibition
CCC(=O)N(C1=C(NC(C)C)C(=O)c2ccccc2C1=O)C(C)C | 58.2% (active)
CCN(CC)C(=O)COC(=O)c1cc(-c2ccc(OC)cc2)nc2ccccc12 | 7%
O=C1S/C(=C/c2ccc(N3CCOCC3)o2)C(=O)N1Cc1ccc(F)cc1 | 45.3%
Cc1cccc(N=Cc2cc3c(cc2[N+](=O)[O-])OCO3)c1 | 62.2% (active)
CCOc1ccc(NC(=O)c2ccccc2O)cc1 | -0.8%
C/C(CCc1ccco1)=N\NC(=O)CNc1c(Br)cc(Br)cc1Br | -2.7%
COc1cccc(/C=N\NC(=O)C2C(=O)NCC2c2ccccc2)c1O (stereo not given) | -17%
COc1ccc(/C=N/NC(=O)c2nn(-c3ccc(Cl)cc3)c(=O)c3c(N)scc23)cc1 | 41.9%
COCCCNC(=O)Cn1cnc2sc(C)c(S(=O)(=O)N3CCN(c4ncccn4)CC3)c2c1=O | 9.4%
CCOC(=O)c1c2c3c(cccc3[nH]c1=O)C(=O)c1ccccc1-2 | -30.6%
N#CC1=C(N)Oc2c(ccc3ccccc23)C1c1cccs1 (stereo not given) | 3.4%
CCc1ccccc1N1CC23C=CC(O2)C(C(=O)OCC(C)C)C3C1=O (stereo not given) | 7.8%
CC(C)(C)NCc1cc2ccccc2[nH]c1=O | 6.8%
CC(C)CC(=O)Nc1ccc2nn(-c3ccccc3)nc2c1 | 26.4%
N#Cc1c(N2CCCCC2)nc(N)c2c(N)nc3c(c12)CC(CCl)O3 (stereo not given) | 47.3%
CCOC(=O)COc1ccc(/C=C/[N+](=O)[O-])c(OCC(=O)OCC)c1 | 1.7%
Cc1ccc(S(=O)(=O)N2CCN(S(=O)(=O)N3CCCCC3)CC2)cc1 | 10.1%
N#C/C(=C/c1ccc(N2CCOCC2)o1)c1nc2ccccc2[nH]1 | 38.4%
O=C(CN1C(=O)COc2ccccc21)N1CCc2ccccc21 | 1.2%
O=C1N/C(=C/c2ccc(N3CCOCC3)o2)C(=O)N1c1cccc(Cl)c1 | 15.3%
CS(=O)(=O)N1CCN(c2ccccc2NC(=O)CSc2nnc(-c3ccco3)o2)CC1 | 0.5%
CN(C)c1ccc(C(=O)c2ccc(N(C)C)c(N)c2)cc1N | 23.2%

Structure (SMILES) | inhibition
COc1ccc(/C=N/NS(=O)(=O)c2ccccc2)cc1OC(=O)c1ccc(C)cc1 | 6.9%
CCN(CC(=O)NCc1cccs1)C(=O)CCc1c[nH]c2ccccc12 | 8.8%
COc1cc(C(=O)O/N=C2\CCCc3c2ccc(OC)c3[N+](=O)[O-])cc(OC)c1OC | 13.8%
O=C1c2cccc3cccc(c23)C(=O)N1c1nccs1 | 8.2%
O=C(Nc1ccccc1)Nc1cccn(Cc2c(F)cccc2Cl)c1=O | 35.6%
C/C(=N/Nc1nc(-c2ccccc2)cc(-c2ccccc2)n1)c1ccc(N)cc1 | 3.6%
O=C1OC(Nc2cc(Br)cc3cccnc23)c2ccccc21 (stereo not given) | 50.7% (active)
CCN1CCN(c2cc(C)c3cc(NC(=O)c4ccc(Br)o4)ccc3n2)CC1 | -5.1%
CCC(=O)NC(NC(=S)Nc1cccc2cccnc12)C(Cl)(Cl)Cl (stereo not given) | 37.8%
Cc1cc(C)n2c(SC/C(O)=C(\C#N)c3nc4ccccc4[nH]3)nnc2n1 | 53.4% (active)
CN(C)CCNC(=O)C1CC(=O)N(c2ccc(F)c(Cl)c2)C1 (stereo not given) | -1.8%
O=C(COc1cccc2cccnc12)NCC(F)(F)F | 56.1% (active)
NC(=O)c1ccc(C(=O)c2ccc([N+](=O)[O-])cc2)cc1 | -7.6%
CC(C)C(=O)NC(=S)Nc1ccc(S(=O)(=O)NC(C)(C)C)cc1 | -1.7%
CCOC(=O)CSc1[nH]c2cc(OC)ccc2c1[N+](=O)[O-] | 9.3%
COc1ccc(C(=O)N2CCN(Cc3cc(OC)c(O)c(OC)c3)CC2)cc1OC | 61.1% (active)
O=C(COC(=O)c1ccccc1)Nc1cc(Cl)ccc1Oc1ccccc1 | 0.2%
CCN(CC)c1cc(C)c2cc(NC(=O)c3cccs3)ccc2n1 | 10.3%
CN(c1ccc(OCC(=O)OCC(=O)NC2CCCC2)cc1)S(=O)(=O)c1ccc2ccccc2c1 | 23.5%
CC1CCN(c2ccccc2N)CC1 | 2%
CCCN1CCN(c2nc3c([nH]2)c(=N)ncn3CC(O)CO)CC1 (stereo not given) | 2.5%
Nc1nc(NCc2ccco2)nn1-c1ccccc1 | 2%

Structure (SMILES) | inhibition
O=[N+]([O-])c1ccc(C[n+]2ccc(Cc3ccccc3)cc2)cc1 | 31.5%
Cc1ccc2c(Cl)cc(Cl)c(OCC(=O)O)c2n1 | 9.9%
CCOC(=O)c1nn(-c2ccccc2F)c2nc(-c3ccco3)c(C#N)c(=O)n12 | -13.6%
CCOc1ccccc1N1CC(C(=O)Nc2ccc3c(c2)OCCO3)CC1=O (stereo not given) | 1.4%
Cn1ccnc1Sc1cc(NCCCO)c([N+](=O)[O-])c2nonc12 | 24.2%
CCCCN(C)C1=CC2=CC(=C(C#N)C#N)CCC2CC1 (stereo not given) | 51.1% (active)
CCCCC1(Cc2ccc(OC)c([N+](=O)[O-])c2)C(=O)N(c2ccccc2)N(c2ccccc2)C1=O | 11%
COc1ccc2c(c1)CCc1c(C(=O)NCc3ccc(F)cc3)noc1-2 | 9.9%
COc1ccccc1NC(=O)Nc1nc(C(C)(C)C)cs1 | 56.3% (active)
Cc1ccc(Oc2nc(-c3cccnc3)nc3ccccc23)c([N+](=O)[O-])n1 | 8.5%
CN(Cc1cc([N+](=O)[O-])c2cccnc2c1O)C1CCCCC1 | 51.8% (active)
CCN(CC)c1ccc(C=Nc2ccccc2)c(O)c1 | 61.8% (active)
NC(=O)c1cc2ccccc2o/c1=N/NC(=O)c1cccs1 | 2.2%
COc1ccc(OC)c(NC(=S)N2CCC(C(O)(c3ccccc3)c3ccccc3)CC2)c1 | 17.9%
CC[n+]1ccc(/C=C/c2ccc(N(C)C)cc2)c2ccccc21 | -4.8%
CC(=O)Nc1cc(Cl)c(N=Cc2ccc(O)cc2O)cc1Cl | 63.3% (active)
CCc1ccc(S(=O)(=O)/N=C2/C=C(Sc3ncn[nH]3)C(=O)c3ccccc32)cc1 | 90.6% (active)
Cc1ccc(-n2c(=S)[nH]c3sc4c(c3c2=O)CCC4)cc1 | 9.7%
COc1ccc(CCN2CC(C#N)=C3c4cc(OC)c(OC)cc4CCN3C2)cc1OC | 21.4%
Cc1c(N=C2C(=O)Nc3ccccc32)c(=O)n(-c2ccccc2)n1C | 14.2%
Cc1ccc2nc(NC(=O)c3ccc(-c4nc5ccccc5s4)s3)sc2c1 | -17.4%
